We go through 98 compounds from PubChem BioAssay AID1465 (SRMLSC, 2008).

Screen size: about 220,000 compounds; about 160 (0.073%) were called active. These entries were drawn from the full list. Potency and affinity values are given separately. Unmarked numbers belong to inactive results.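 How the source made its calls: active means fold induction of absorbance versus untreated yeast above a set limit, then at least 30% activation at any dose in follow-up; inconclusive means repeats straddling the limit, or above it without dose testing; inactive means fold induction below the set limit.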

This test can be described thus: mitochondrial function rescue without frataxin homolog – Friedreich's ataxia, plus single-dose screen, dose response (AID 1465). As to conditions: S. cerevisiae Yfh1-off respiration, WST-1 reduction, 72 h; at 50 µM; hits give high values. On the technique in general: Tetrazolium assays rely on reduction of a dye to a coloured formazan, in cell work by metabolically active cells.
With `CCOC(=O)C1=C(Cc2ccc(Cl)cc2)C(=O)c2ccccc2C1=O`, the fold induction (in general, the ratio of treated to control signal) is 1.27.
With `CCOC(=O)C1=C(Cc2ccc(C)cc2)C(=O)c2ccccc2C1=O`, the fold induction is 1.29.
The same measure for `CCNS(=O)(=O)c1ccc(NC(=O)Nc2ccccc2OC)cc1`: 1.1; for `Cc1nc2c(C)cccn2c1/C(O)=C1\C(=O)C(=O)N(CCN(C)C)C1c1ccncc1` (stereo not drawn): 1.11.
The same measure for `Oc1ccc(CN2CCN(Cc3ccccc3)CC2)c2cccnc12`: 1.36; for `COc1ccccc1N1CCN(Cc2cc(Br)c(O)c3ncccc23)CC1`: 0.74; for `Oc1ccc(CN2CCN(c3ccccc3)CC2)c2cccnc12`: 0.91.
The same measure for `Oc1ccc(CN2CCCCC2)c2cccnc12`: 0.69.
In the case of `CCOc1ccc(C(=O)NCC(=O)OCc2c(F)cccc2Cl)cc1`, the fold induction is 1.18.
The same measure for `CCNC(=S)N(Cc1ccc(OC)cc1)C1CC(=O)N(c2ccc(OCC)cc2)C1=O` (stereo not drawn): 0.92; for `NC(=S)Nc1ccccc1Br`: 1.
The same measure for `Cc1ccc(/C=N/NC(=O)CN2CCN(Cc3ccccc3Cl)CC2)o1`: 0.97; for `N#C/C(=N\Nc1ccc(Cl)cc1)C(=O)c1ccccc1`: 0.82.
Regarding `Cc1c(NN=C(C#N)C#N)c(=O)n(-c2ccccc2)n1C`, the fold induction is 0.98.
The same measure for `CCOC(=O)/C(C#N)=N/Nc1c(C)n(C)n(-c2ccccc2)c1=O`: 1; for `Cc1c(N/C=C/C(=O)c2ccc(Cl)cc2)c(=O)n(-c2ccccc2)n1C`: 1.
In the case of `Cc1c(NC=C(C#N)C#N)c(=O)n(-c2ccccc2)n1C`, the fold induction was 0.95.
On to `COC(=O)C(=NNc1c(C)n(C)n(-c2ccccc2)c1=O)C(=O)OC`, for which the fold induction was 1.
In the case of `O=C(c1cc2c(s1)CCCC2)N1CCN(S(=O)(=O)c2ccccc2C(F)(F)F)CC1`, the fold induction is 0.91.
The same measure for `CCC(C)/C(C)=N/NC(=O)c1cn(-c2ccccc2)nc1-c1ccccc1` (stereo not drawn): 0.83.
The same measure for `O=C(O)CC(NC(=O)Cc1ccc([N+](=O)[O-])cc1)c1ccc2c(c1)OCO2` (stereo not drawn): 1.
The same measure for `Cc1ccc(-c2cc3nc(-c4ccccc4)cc(N4CCC5(CC4)OCCO5)n3n2)cc1`: 0.98.
`O=C(Nc1ccon1)c1cccc(C(F)(F)F)c1`: the fold induction was 0.98.
The same measure for `COc1c(O)cc2c(c1O)C(=O)CC(c1ccccc1)O2` (stereo not drawn): 0.86; for `C[C@@H]1Cc2c(O)c(O)cc(O)c2C(=O)O1`: 1.07; for `Cc1cc2cc(C(c3nnnn3Cc3ccco3)N3CCCCC3)c(=O)[nH]c2cc1C` (stereo not drawn): 0.99.
The same measure for `COc1ccc(OC)c(N2C(=O)CC(Cc3ccc(C)cc3)C2=O)c1` (stereo not drawn): 0.84; for `N#C/C(C(=O)N1CCCCC1)=C1\Nc2ccccc2S1`: 0.81.
The same measure for `CC(=O)C1=C(c2ccc(Br)cc2)C(=O)c2ccccc2C1=O`: 0.86; for `COC1=C(c2ccccc2)C(=O)c2ccccc2C1=O`: 1.01.
For `COc1ccc(C/C(O)=C(\C#N)c2nc3ccccc3[nH]2)cc1OC`, the fold induction is 1.12.
Turning to `O=C(CC1(O)C(=O)Nc2ccccc21)c1ccc(-n2cnnn2)cc1` (stereo not drawn), the fold induction was 1.11.
The same measure for `CC1CCCC(NC(=O)c2ccc3c(=O)n(CC4CCCO4)c(=O)[nH]c3c2)C1C` (stereo not drawn): 1.02; for `CCOC(=O)/C(=C/C=C1\Sc2ccccc2N1CC)C(C)=O`: 0.99.
The same measure for `CCC(=O)/C=C1/Sc2ccccc2N1CC`: 0.79; for `COC(=O)c1ccccc1NC(=O)Cn1ccnc1`: 1.02; for `O=[N+]([O-])c1ccc(O)c2ncccc12`: 1.17.
The same measure for `CCC(=O)NC(c1cccs1)c1ccc2cccnc2c1O` (stereo not drawn): 0.88.
As to `CCCC(=O)NC(c1ccco1)c1c(O)ccc2ccccc12` (stereo not drawn), the fold induction was 0.99.
The same measure for `CC(=O)NC(c1ccco1)c1ccc2cccnc2c1O` (stereo not drawn): 0.91.
For the compound `CC(C)CC(=O)NC(c1cccs1)c1ccc2cccnc2c1O` (stereo not drawn), the fold induction was 0.99.
The same measure for `CCCC(=O)NC(c1ccco1)c1cc(Cl)c2cccnc2c1O` (stereo not drawn): 0.7; for `O=C1CNC(=O)N1CC(=O)N1CCCc2ccccc21`: 1.04; for `COc1ccc(C)cc1S(=O)(=O)Nc1cc(Cl)ccc1Cl`: 0.94.
The same measure for `OC(COc1ccc2ccccc2c1)CN1CCN(c2ccc(F)cc2)CC1` (stereo not drawn): 0.93; for `COc1ccc(/C=C2\Sc3ccc(C(=O)NCc4cccnc4)cc3N(C)C2=O)cc1OC`: 1.1; for `c1csc(-c2nnc(N3CCOCC3)c3ccccc23)c1`: 1.39.
For `Cc1c(Nc2ccc(C=O)cc2)c(=O)n(-c2ccccc2)n1C`, the fold induction was 1.09.
The same measure for `Clc1ccc(-c2n[nH]c3c2CCC3)cc1Cl`: 0.777; for `CCC(=O)NNc1ncnc2c1cnn2C`: 1.06; for `CCOc1ccc(Oc2ccc(S(=O)(=O)N3CCOCC3)cc2N)cc1`: 1.12.
In the case of `CCc1nnc(NC(=O)CCC(=O)N2CCN(CCOc3ccc(C)cc3)CC2)s1`, the fold induction is 0.907.
Consider `COc1ccc(NC(=S)NNc2ccc([N+](=O)[O-])cc2S(=O)(=O)Nc2ccc(C)cc2C)cc1`, for which the fold induction is 1.25.
The same measure for `Cc1ccc(NC(=S)NNc2ccc([N+](=O)[O-])cc2S(=O)(=O)Nc2ccccc2C(=O)O)cc1C`: 1.09.
The same measure for `O=C(O)CCc1nn2c3ccccc3nc2n(CCN2CCCCC2)c1=O`: 1.09; for `COc1cc2c(cc1NC(=O)C(C)OC(=O)/C=C/c1ccc(OC(F)F)cc1)oc1ccccc12` (stereo not drawn): 1.12; for `Cc1cc(/C=N/NC(=O)c2ccccc2F)c(C)n1-c1ccccc1`: 1.02.
The same measure for `COc1ccc(/C=N/NC(=O)c2cc(C)n(-c3ccccc3)c2C)cc1OC`: 0.99; for `Cc1ccc(CCCOC(=O)C[N+]2(C)CCOCC2)cc1`: 1.14; for `Cc1c(S(=O)(=O)N2CCN(C(c3ccccc3)c3ccccc3)CC2)c(=O)n(C)c(=O)n1C`: 1.25.
Consider `CN1/C(=C\C=C2/SC(=S)NC2=O)C(C)(C)c2ccccc21`, for which the fold induction is 1.04.
The same measure for `CN1/C(=C\C=O)C(C)(C)c2ccccc21`: 1.07.
The same measure for `CC(C)n1c(SCC(=O)c2ccc3c(c2)OCCO3)nc2c1c(=O)n(C)c(=O)n2C`: 1.06.
The same measure for `O=[N+]([O-])c1cccc(/C=N/Nc2nc(NCc3ccccc3)nc(N3CCOCC3)n2)c1`: 1.03; for `O=[N+]([O-])c1ccc(/C=N/Nc2nc(NCc3ccccc3)nc(N3CCOCC3)n2)cc1`: 1.08; for `CCCCN1C(=O)C2C(c3ccc(OC)cc3O)NC(CC(C)C)(C(=O)O)C2C1=O` (stereo not drawn): 0.99.
`COc1ccc(C(NC(=O)c2cccnc2)c2cc(Cl)c3cccnc3c2O)cc1OC` (stereo not drawn): the fold induction was 0.98.
For the compound `CCCC(=O)NC(c1ccc2c(c1)OCO2)c1cc(Cl)c2cccnc2c1O` (stereo not drawn), the fold induction is 1.12.
For `CCCC(=O)NC(c1ccc(OC)cc1)c1ccc2cccnc2c1O` (stereo not drawn), the fold induction was 0.96.
Consider `CCCC(=O)NC(c1ccc(OC)c(OC)c1)c1cc(Cl)c2cccnc2c1O` (stereo not drawn), for which the fold induction was 1.13.
On to `O=C(CS(=O)(=O)c1c[nH]c2ccccc12)N1CCCCCC1`, for which the fold induction was 1.02.
The same measure for `CCCc1cc(=O)n(-c2nc3ccccc3s2)[nH]1`: 1.
`CC(=NC1CC1)c1c(-c2ccccc2)[nH]n(-c2nc3ccccc3s2)c1=O`: the fold induction was 0.93.
In the case of `Cc1ccc(S(=O)(=O)NCC(=O)OCc2ccccc2)cc1`, the fold induction was 0.97.
On to `COc1ccc(CN2C(=O)[C@H]3Cc4c([nH]c5ccccc45)C(C)(C)N3C2=O)cc1`, for which the fold induction is 0.81.
The same measure for `O=[N+]([O-])c1cc(Cl)c(O)c2ncccc12`: 1.15.
Turning to `O=[N+]([O-])c1cc(Cl)c2cccnc2c1O`, the fold induction was 0.89.
The same measure for `CC(C)C(=O)NC(c1ccccc1)c1cc([N+](=O)[O-])c2cccnc2c1O` (stereo not drawn): 0.98.
The same measure for `CCC(=O)NC(/C=C/c1ccccc1)c1cc([N+](=O)[O-])c2cccnc2c1O` (stereo not drawn): 1.36; for `O=C(NNC(=O)c1cccnc1)Nc1cccc(Cl)c1Cl`: 0.89.
The same measure for `Cc1cnccc1CN(C)Cc1nc(Cc2ccccc2Cl)no1`: 0.85; for `CCC1(C(=O)O)NC(c2cccc(OC)c2O)C2C(=O)N(c3ccccc3)C(=O)C21` (stereo not drawn): 1.01; for `Cc1cc(C)n2nc(-c3sccc3-n3c(C)ccc3C)cc2n1`: 1.01.
Consider `COc1ccc(CN2C3CCCC2CC(NC(=O)Nc2cccc(C)c2)C3)cc1` (stereo not drawn), for which the fold induction is 0.96.
The same measure for `Cc1oc2c(c1C(=O)O)C(=O)c1ccccc1C2=O`: 1.01; for `Cc1ccc(C(=O)c2c(C)oc3c2C(=O)C(=O)c2ccccc2-3)cc1`: 1.18.
The same measure for `C=CCn1c(C)cc(C(=O)COc2ncnc3sccc23)c1C`: 0.88; for `COc1ccccc1N(CN1C(=O)c2ccccc2C1=O)C(=O)c1cccc(C)c1`: 0.82; for `O=C(CCCn1nnc2ccccc2c1=O)N[C@H](C(=O)O)c1ccccc1`: 1.02.
The same measure for `O=C(O)c1cccc(NC(=S)N/N=C/c2cccc(O)c2)c1`: 1.03; for `O=C(O)c1cccc(NC(=S)N/N=C/c2cccnc2)c1`: 0.98.
`COc1c(Cl)cc(Cl)cc1C(=O)n1nc(C)cc1C`: the fold induction is 0.88.
The same measure for `CCOC(=O)c1ccc(NNC(=O)CC)c([N+](=O)[O-])c1`: 1.03.
For the compound `CNc1nc2c(c(=O)[nH]c(=O)n2C)n1CCOC`, the fold induction was 1.02.
For `O=C1NC(=O)/C(=C\c2ccc(N3CCOCC3)o2)N1`, the fold induction was 0.97.
The same measure for `O=C1NC(=O)/C(=C/c2ccc(N3CCOCC3)o2)N1`: 1.01.
In the case of `COc1ccccc1C(CC(=O)N1CCCC1)c1ccc2c(c1)OCO2` (stereo not drawn), the fold induction is 0.99.
Take `NNC(=O)CCc1c[nH]c2ccccc12`: the fold induction was 0.93.
